# Data from paper PMC4336329 (PLoS ONE, 2015).
# About 2,200 (0.71%) of roughly 310,000 compounds showed an effect of 50% or more. Effects have a minus sign here. This is one part of a sample in which strong results are shown more often than they occur.
# Molecular target: human ether-à-go-go-related gene (hERG) potassium channel (human, UniProt Q12809)
# Test: primary screen, population patch clamp on CHO cells stably expressing hERG; higher = less effect of the substance
# human ether-à-go-go-related gene (hERG) potassium channel, sequence (Q12809 whole entry, looked up): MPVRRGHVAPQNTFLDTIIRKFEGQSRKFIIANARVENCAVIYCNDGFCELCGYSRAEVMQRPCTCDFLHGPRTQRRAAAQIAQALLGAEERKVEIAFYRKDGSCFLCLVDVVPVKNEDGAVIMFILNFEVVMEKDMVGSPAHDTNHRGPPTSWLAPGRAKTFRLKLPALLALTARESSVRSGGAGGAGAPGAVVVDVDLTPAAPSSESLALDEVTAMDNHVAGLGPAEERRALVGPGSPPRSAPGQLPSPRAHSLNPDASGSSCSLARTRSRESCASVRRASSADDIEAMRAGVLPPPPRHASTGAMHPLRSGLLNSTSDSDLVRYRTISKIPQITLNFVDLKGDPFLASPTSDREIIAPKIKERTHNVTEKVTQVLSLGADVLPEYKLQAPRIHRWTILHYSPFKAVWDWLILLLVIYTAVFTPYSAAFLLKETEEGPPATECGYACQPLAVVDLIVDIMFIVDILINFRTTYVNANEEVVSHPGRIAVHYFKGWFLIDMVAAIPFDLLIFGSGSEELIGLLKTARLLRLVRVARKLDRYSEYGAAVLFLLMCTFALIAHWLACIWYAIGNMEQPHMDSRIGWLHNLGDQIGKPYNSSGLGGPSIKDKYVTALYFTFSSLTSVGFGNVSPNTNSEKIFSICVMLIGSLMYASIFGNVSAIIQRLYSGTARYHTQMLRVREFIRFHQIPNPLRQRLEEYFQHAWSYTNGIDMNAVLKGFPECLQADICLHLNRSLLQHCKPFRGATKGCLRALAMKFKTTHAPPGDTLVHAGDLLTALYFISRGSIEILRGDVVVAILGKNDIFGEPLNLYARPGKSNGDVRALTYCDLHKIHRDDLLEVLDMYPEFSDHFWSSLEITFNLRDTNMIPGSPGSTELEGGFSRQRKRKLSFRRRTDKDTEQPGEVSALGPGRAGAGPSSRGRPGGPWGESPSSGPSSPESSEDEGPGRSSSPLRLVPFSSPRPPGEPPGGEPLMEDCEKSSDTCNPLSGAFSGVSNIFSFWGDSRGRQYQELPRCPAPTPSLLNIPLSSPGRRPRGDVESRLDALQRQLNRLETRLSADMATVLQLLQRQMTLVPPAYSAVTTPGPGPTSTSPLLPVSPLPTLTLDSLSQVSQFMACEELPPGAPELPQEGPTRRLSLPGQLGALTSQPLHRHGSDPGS
row,SMILES,"hERG current change (%, negative = inhibition) at 1uM [%]"
1,CN1C(=O)c2ccccc2C(C(=O)O)C1c1cccc(Cl)c1 (stereo not drawn),8.65
2,CCCCN(C)CCCNC(=O)c1cc(-c2cccnc2)nc2ccccc12,-20.2
3,CC(C)Cc1cc(C(=O)O)n[nH]1,5.43
4,O=C(COC(=O)CCCOc1ccc(Cl)cc1Cl)NCc1ccccc1,1.55
5,COC(=O)c1[nH]c2ccc(C)cc2c1NC(=O)CCN1CCN(Cc2ccc3c(c2)OCO3)CC1,-33
6,Cc1ccc(S(=O)(=O)N(CC(=O)NCc2ccncc2)Cc2ccccc2F)cc1,-53.2
7,CCOc1ccc(NS(=O)(=O)c2ccc(NS(=O)(=O)c3ccc(SC)cc3)cc2)cc1,9.23
8,O=C1CC2(CCN(C(=O)c3ccc([N+](=O)[O-])cc3)CC2)Oc2ccccc21,-87.5
9,CCn1c(/C(C#N)=N/O)nc2ccccc21,6.1
10,COc1ccccc1C1CCN(Cc2ccc(C)cc2)CC1,-61.2
11,CCOC(=O)c1c(NC(=S)Nc2ccccc2)sc2c1CCN(C)C2,-62.8
12,Cc1ccc(NCCC(=O)c2cccs2)cc1C,5.33
13,Fc1cccc(CCN2C(=S)NC[C@@H]2CC2CCCCC2)c1,8.53
14,COc1ccc(C(=O)NCCc2ccc(C)cc2)cc1OC1CCN(C(C)=O)CC1,9.4
15,Cc1ccc(CNC(=O)c2nn(C)c(C)c2[N+](=O)[O-])cc1,5.74
16,O=C(Nc1ccnn1C1CCN(C/C=C/c2ccccc2)CC1)c1ccccc1,-64.4
17,CCOC(=O)c1c(C)[nH]c(N=Nc2cccc(OC)c2)c1C,6.77
18,CCCCn1c(NC(=O)c2ccco2)c(C(=O)OCC)c2nc3ccccc3nc21,-22
19,Cc1cc([N+](=O)[O-])ccc1NCc1ccccc1,4.76
20,O=C1N=C2SCCN2/C1=C\c1ccccc1Cl,5.64
21,CCn1c(CN2CCN(Cc3ccc(C)cc3)C(CCO)C2)nc2ccccc21 (stereo not drawn),-50.5

row,SMILES,"hERG current change (%, negative = inhibition) at 1uM [%]"
1,COc1ccccc1CC(=O)NCCCc1ccccc1,11.2
2,CCOC(=O)N1CCN(C(=O)/C(=C/c2ccc(Br)cc2)NC(=O)c2ccc(OC)cc2)CC1,-81.5
3,O=C(NCCc1ccccc1)/C(=C\c1ccccc1)NC(=O)c1ccco1,9.3
4,O=C(c1ccco1)N1CCN(C(=O)c2ccc(-c3ccccc3Cl)o2)CC1,-13.8
5,COCCCn1c(SCC(=O)Nc2cccc(C)n2)nnc1-c1ccco1,-20.6
6,Cc1cccnc1NC(=S)NCCc1ccccc1,-3.36
7,Cc1cc(C)n(-c2nc(-c3ccccc3)cs2)n1,1.91
8,CCOC(=O)C1CCCN(Cc2nc(N)nc(Nc3ccc(OC)cc3)n2)C1 (stereo not drawn),-67.8
9,COc1cccc(-c2c(C#N)c(N)nc3c2c(C)nn3-c2ccccc2)c1O,1.84
10,Cc1ccc(C)c(OCC(O)CN2CCc3ccccc3C2)c1C.Cl (stereo not drawn),-56.1
11,O=C(COC(=O)Cc1ccsc1)Nc1cccc(Cl)c1,0.601
12,COc1ccc(NC(=O)CN2CCN(c3ccccc3Cl)CC2)cc1,1.08
13,O=C1C=C(NCC2CCCO2)C2(CCCCC2)O1 (stereo not drawn),15.6
14,COc1ccc(-c2[nH]ncc2CN2CCCC(C(=O)c3cccc(OC)c3)C2)cc1 (stereo not drawn),-29.5
15,C=CCn1c(=O)c(C(=O)Nc2ccc(C)cc2)c(O)c2ccccc21,15.6
16,COc1ccc(CNC(=O)C2CCN(C(=O)c3cccc(Cl)c3)CC2)cc1,-3.93
17,COC(=O)c1c(NC(=O)CSc2ncn[nH]2)sc(C)c1C,11.2
18,Oc1ccccc1-[n+]1c(-c2ccccc2)cc(-c2ccccc2)cc1-c1ccccc1.[O-][Cl+3]([O-])([O-])[O-],-40.5
19,O=C1CC2(CCN(C(=O)c3ccc(Br)cc3)CC2)Oc2ccccc21,-30.8
20,Cc1ccc2oc(C(=O)NCC3CCOCC3)c(C)c2c1,10.3
21,CN(CC1CCN(CCc2cccc(C(F)(F)F)c2)CC1)C(=O)c1ccc(F)cc1,-60

row,SMILES,"hERG current change (%, negative = inhibition) at 1uM [%]"
1,S=c1[nH]nc(-c2cc(-c3ccco3)[nH]n2)n1-c1ccccc1,3.15
2,Cc1ccc2c(Cl)c(C(=O)NC3CC3)sc2c1,9.87
3,O=C(O)c1cc2ccccc2cc1Nc1ccccc1,6.84
4,O=C(c1ccc(Cl)cc1)C1CCCN(Cc2ccc3ncccc3c2)C1 (stereo not drawn),-2.91
5,CC1=NNC(=O)C1CCC(=O)N/N=C/c1ccc(Cl)cc1Cl (stereo not drawn),12.6
6,O=C(NCc1cccs1)c1ccccc1,7.23
7,Cc1ccc(CN2CCN(Cc3c(C)nn(C(C)C)c3C)CC2CCO)o1 (stereo not drawn),10.6
8,COc1ccccc1CC(=O)Nc1ccc([N+](=O)[O-])cc1OC,8.75
9,Cc1ccc2nc(N3CCN(C(=O)c4cccs4)CC3)c(C#N)cc2c1,-51.3
10,O=C(Cn1c(=O)c(C(F)(F)F)nc2ccccc21)N1CCC2(CC1)OCCO2,-0.212
11,Cl.OC(COCc1ccc(Cl)cc1)CN1CCN(c2ccccn2)CC1 (stereo not drawn),-24.9
12,Cc1ccc(NCc2nnc(SCCN3CCCCC3)n2CC2CCCO2)cc1Cl (stereo not drawn),-59.1
13,COc1cc(C2C(C#N)=C(N)Oc3n[nH]c(C)c32)cc2c1OCO2 (stereo not drawn),-3.12
14,Cc1oc(-c2ccccc2Cl)nc1CN1CCCN(C(=O)c2ccco2)CC1,-21.4
15,Br.N=c1n(CCN2CCOCC2)c2ccccc2n1Cc1ccccc1Br,-51.7
16,Cc1ccc(CN2CCN(Cc3cnc(C)s3)CC2CCO)cc1 (stereo not drawn),-0.701
17,COc1cc2[nH]c3ccccc3c2cc1C,10.5
18,CCOC(=O)CSc1nc2ccccc2c(=O)n1CC1COc2ccccc2O1 (stereo not drawn),6.59
19,O=C(Nc1ccccc1)N1CCN(c2ncccn2)CC1,6.7
20,O=C(COc1ccccc1)N1CCN(S(=O)(=O)c2cccs2)CC1,-7.49
21,O=C(c1ccco1)N1CCN(c2ncnc3c2[nH]c2ccc(Cl)cc23)CC1,-70.1

row,SMILES,"hERG current change (%, negative = inhibition) at 1uM [%]"
1,CC(C)c1ccc(O)c(CN2CCN(c3ccccc3)CC2)c1,10.3
2,O=C(O)CN1C(=O)/C(=C/c2ccsc2)SC1=S,12
3,Cc1scc(-c2n[nH]c(=S)n2C(C)c2ccccc2)c1C (stereo not drawn),8.59
4,CCCCNC(=O)/C(=C\c1ccc([N+](=O)[O-])o1)NC(=O)c1ccccc1,-6.47
5,COc1cc(/C=N/NC(=O)c2ccc3nc[nH]c3c2)cc(OC)c1OC,10.6
6,CCCCN(C)Cc1c(O)ccc2c(-c3ccccc3)cc(=O)oc12,-4.52
7,Cc1cccc(CSc2ccc3nnc(-c4ccccn4)n3n2)c1,-58.9
8,CCOC(=O)CN1CCC(c2cc(-c3ccc(Cl)cc3)n[nH]2)CC1,22.3
9,CCOc1cc(C#N)ccc1OCC(=O)N1CCN(C(=O)c2cccs2)CC1,-16.1
10,CCN1/C(=C/C=C/c2sc3ccccc3[n+]2CC)Sc2ccccc21.[I-],-36.8
11,COc1cccc(CN2CCC(n3nccc3NC(=O)CCCc3ccccc3)CC2)c1O,-55.4
12,COc1ccccc1N1CCN(S(=O)(=O)c2ccc(-c3cnc(C4CC4)o3)cc2)CC1,14
13,COC(=O)[C@@H](NC(=O)c1ccccc1)[C@@H](C)O,5.85
14,CCCCN1CNC(=S)N(c2cc(C)ccc2C)C1,7.21
15,O=C(COc1ccccc1Cl)N1CCN(c2ccc([N+](=O)[O-])c(N3CCCCC3)c2)CC1,0.717
16,COc1ccc2cc(C(=O)N3CCCCCC3)sc(=O)c2c1OC,1.33
17,CC1CCC(C(C)C)C(OC(=O)Cn2c(COc3ccccc3)[n+](C)c3ccccc32)C1.[Cl-] (stereo not drawn),-54
18,Cc1cc(-c2nn(-c3ccccc3F)cc2CN2CCC(O)CC2)c(C)s1,-0.852
19,COc1ccc2[nH]c(C(=O)NCCc3ccccc3)cc2c1,17.2
20,COCCn1c(=N)c(S(=O)(=O)c2ccc(Br)cc2)cc2c(=O)n3ccccc3nc21,9.15
21,CN1CCN(c2ccccc2NC(=O)Cc2ccc(Cl)cc2)CC1,-59.4
